Cdc25B inh: inhibitors of human Cdc25B phosphatase. inhibition, %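 (compounds tested at 10 µM final in the well)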. hit rate 0.1% among 65,000. recombinant Cdc25B, OMFP fluorescence Ex485/Em525. AID 368; in the data active means inhibition above about 50%
PLAP act: activators of human placental alkaline phosphatase; P05187; purified PLAP enzyme, luminescent substrate read-out; active compounds read high; activation fold at 20 µM; hit rate 1.2% among 96,000; in the data active means activation fold above about 2
HePTP inhibitor: human HePTP phosphatase inhibition | P35236 | recombinant HePTP phosphatase activity, OD absorbance | inhibition, % at 20 µM | hit rate 0.64% among 110,000; in the data active means inhibition above about 50%; inconclusive means no clear call, values can overlap the other calls;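 further: plate controls were vehicle for no effect and reference inhibitor for full effect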
Target sequence (P35236 whole entry, looked up): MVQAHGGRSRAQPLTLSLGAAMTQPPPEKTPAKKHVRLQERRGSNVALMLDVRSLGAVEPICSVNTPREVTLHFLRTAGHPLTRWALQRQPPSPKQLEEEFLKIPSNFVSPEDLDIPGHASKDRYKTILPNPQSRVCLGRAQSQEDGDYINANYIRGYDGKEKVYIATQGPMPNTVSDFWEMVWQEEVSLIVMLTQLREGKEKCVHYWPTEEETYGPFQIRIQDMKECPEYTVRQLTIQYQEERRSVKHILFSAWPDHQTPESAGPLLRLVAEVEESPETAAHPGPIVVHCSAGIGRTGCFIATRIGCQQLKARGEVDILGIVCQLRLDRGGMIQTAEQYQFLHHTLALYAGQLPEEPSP
BAP1 inh: human BAP1 deubiquitinase inhibition; recombinant BAP1, Ub-AMC hydrolysis fluorescence kinetic; active compounds read low; calls only at 20 µM; hit rate 0.48% among 72,000; AID 436;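 active means activity remaining at or below 50% of control, provided the compound also passes the data quality filters; inactive means the rest, including low values that fail the filters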;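 further: 100% = DMSO wells rate and 0% = substrate alone blank rate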
DUSP1 inh: human dual specificity phosphatase 1 inhibition | P28562 | recombinant MKP-1, OMFP hydrolysis fluorescence | inhibition, %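 (compounds tested at a single concentration somewhere between 10 and 100 µM)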 | hit rate 0.15% among 65,000;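 active means inhibition above about 50%, limit read from the data; inconclusive means inhibition over screen mean plus 3 SD, below that limit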;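 further: 0% = DMSO max control wells and 100% = wells with enzyme stopped by NaOH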
Redox H2O2: counter-screen for MKP-1 and MKP-3 probes: redox cycling H2O2 generation; DTT, phenol red/HRP; 60 tested, under 10 active; shares compounds with DUSP1 inh; AID 672; EC50, µM; call rule not given here
BAP1 inh conf: confirmation of human BAP1 enzyme inhibitors | shares compounds with BAP1 inh | purified BAP1, Ub-ethyl ester hydrolysis, HPLC; active compounds read low | hit rate 8% among 310 | % of control activity, % at 20 µM;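 active means percent of control activity at or below 60%; inconclusive means HPLC trace unusable from injection failure or solvent front hiding peaks; inactive means the rest, plus ubiquitin peak ratio over a set limit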
Active calls of the source: *; i = inactive; ? = inconclusive; · = no result shown; + = active, no number. This is a sample that favours compounds with a hit; in the whole collection about 1.4% have one here.

SMILES	Cdc25B inh	PLAP act	HePTP inhibitor	BAP1 inh	DUSP1 inh	others
COc1ccc(-n2c(NC(=O)c3ccco3)c(C#N)c3nc4ccccc4nc32)cc1	6.1	1.1	10.5	i	24.0	Redox H2O2=>50
COc1ccc(-c2cc3c(=O)n(CC(=O)NC4CCN(Cc5ccccc5)CC4)ncn3n2)cc1	9.9	0.8	1.9	+	-8.5	BAP1 inh conf=87.0
C=CCSc1nnc(NC(=O)c2nc(SCC)ncc2Cl)s1	·	1	·	·	·
c1ccc(-n2cnnc2SCc2nc3ccccc3s2)cc1	-0.8	0.8	8.0	+	18.4	BAP1 inh conf=110.5
O=C(/C=C/c1ccc(/C=C/C(=O)c2cccc(N3C(=O)C=CC3=O)c2)cc1)c1cccc(N2C(=O)C=CC2=O)c1	·	·	9.9	·	·
CCCc1cc(=O)oc2cc(C)c(CN3CCCC3)c(O)c12	4.2	1.5	-3.3	+	15.4	BAP1 inh conf=116.2
CCN1C(=O)/C(=C/c2c(NCCCn3ccnc3)nc3c(C)cccn3c2=O)SC1=S	·	·	-4.7	·	·
Oc1c(C(c2ccccc2)N2CCc3ccccc3C2)sc2ncnn12 (stereo unspecified)	1.6	·	8.7	i	1.4
Cc1cc(C)n2c(SCC(=O)N3CCN(S(=O)(=O)c4ccc(Cl)cc4)CC3)nnc2n1	-0.7	1.1	-1.2	i	56.3*	Redox H2O2=>50
COc1ccc(NC(=O)c2cccc(Cl)c2)cc1Cl	·	·	-1.3	·	·
CCOC(=O)c1ccc2c(c1)C1C=CCC1C(C(=O)O)N2 (stereo unspecified)	27.4	1.3	·	·	56.9*	Redox H2O2=>50
CC(=O)[C@@H]1[C@@H]2C(=O)N(c3ccc(F)c(Cl)c3)C(=O)[C@@H]2C2c3ccccc3C=CN21 (stereo partly specified)	13.7	·	-9.5	·	20.3	Redox H2O2=>50
CCOC(=O)Cn1nnnc1C(CC)N(Cc1cccs1)Cc1cc2cc(C)ccc2[nH]c1=O (stereo unspecified)	-3.7	1.5	10.3	·	30.7
CCCCCC#CCC#CCC#CCC#CCCCC(=O)O	20.2	·	?	·	29.4	Redox H2O2=>50
Cc1cccc(NC(=O)C(=O)NCc2ccccc2Cl)c1	·	·	-4.3	·	·
CCOC(=O)N1CCN(C(=O)c2cccn3c(=O)c4sccc4nc23)CC1	-9.4	1.1	1.9	+	3.7	BAP1 inh conf=99.7
Cc1cc(C(=O)CSc2n[nH]c(N)n2)c(C)n1C1CC1	·	1.3	·	·	·
O=[N+]([O-])c1ccc(N2CCNCC2)cc1Sc1cccc2cccnc12	·	·	-7.0	·	·
COc1ccc(OC)c(NC(=O)C2CCN(Cc3cnn(-c4ccccc4)c3-n3cccc3)CC2)c1	·	1.9	·	·	·
CCOC(=O)c1sc(NC(=O)/C=C/c2cccs2)c(C(=O)OCC)c1C	·	·	0.9	·	·
COc1ccc(NC(=O)c2cc(-c3cc(C)ccc3O)n[nH]2)cc1Cl	3.9	1.1	5.6	i	6.5
COc1ccc(Cn2c(C)nc3c(c2=O)c2nc4ccccc4nc2n3Cc2ccco2)cc1	6.9	·	·	i	40.5	Redox H2O2=>50
COc1ccccc1-c1c(C)nn2c(N3CCN(c4ccccc4OC)CC3)cc(C)nc12	-1.4	1.7	4.8	+	29.8	BAP1 inh conf=105.1
O=C(Nc1ccc(Br)cc1)c1cccc(S(=O)(=O)NC2CCCCC2)c1	·	·	4.8	·	·
CC(C)Sc1nc2sc3c(c2c2nnc(SCC(=O)NCc4ccco4)n12)CCCC3	15.2	1.5	11.4	i	54.5*	Redox H2O2=>50
SMILES	Cdc25B inh	PLAP act	HePTP inhibitor	BAP1 inh	DUSP1 inh	others
CCOC(=O)c1c(NC(=O)CSc2nnc(CNc3ccc(F)cc3)o2)sc(C)c1C	-20.8	1.6	-5.1	+	27.2	BAP1 inh conf=?
Cc1ccc(S(=O)(=O)/N=C(/CSC(N)=O)Nc2ccccc2)cc1	·	·	-3.9	·	·
COc1cc(/C=C2/SC(=S)NC2=O)ccc1OS(=O)(=O)c1ccccc1	·	·	26.2	·	·
Nc1nc2c(s1)CCc1c-2cnn1-c1ccccc1	18.7	1	8.8	i	51.7*	Redox H2O2=>50
O=c1[nH]c(SCc2nc3ccccc3[nH]2)nc2ccccc12	·	·	-24.2	·	·
Cc1ccc(-n2nnnc2SCC(=O)Nc2cccc(NC(=O)c3ccco3)c2)cc1C	-4.1	0.8	4.1	+	15.3	BAP1 inh conf=91.8
Cc1cccc(NC(=O)c2cc(NC(=O)C3CCCCC3C(=O)O)ccc2N2CCCCC2)c1 (stereo unspecified)	10.4	·	0.3	·	65.2*	Redox H2O2=>50
CCn1c(SCC(=O)Nc2ccc3c(c2)c2ccccc2n3CC)nnc1-c1ccco1	23.6	0.9	23.5	·	63.9*	Redox H2O2=>50
Cc1ccc2cc(CN(Cc3ccc(F)cc3)Cc3nnnn3C3CCCC3)c(=O)[nH]c2c1	-24.1	1.6	3.7	+	17.7	BAP1 inh conf=86.0
Cc1onc(-c2c(Cl)cccc2Cl)c1C(=O)NC1CCCC1	·	·	-13.3	·	·
Cc1c(-c2ccc(Cl)cc2Cl)nc2ccccc2c1C(=O)O	·	·	-1.0	·	·
Oc1c(Br)cc(Cl)cc1C=Nc1cccc2nsnc12	·	·	-0.2	·	·
Cc1cc(NC(=O)c2ccc(S(=O)(=O)N3CCCC3)cc2)nc2c1c(=O)oc1ccccc12	-0.3	·	5.1	i	66.8*	Redox H2O2=>50
COC(=O)C(NC(=O)C(CC(C)C)NC(=O)C1CCC(C)CC1)C(C)C (stereo unspecified)	·	0.9	·	·	·
N#Cc1nc(-c2ccccc2F)oc1NCCN1CCOCC1	-10.0	1.2	-0.3	+	-2.6	BAP1 inh conf=86.9
CC(C)C(=O)Nc1ccc(-c2cnc(-c3ccc(NC(=O)C(C)C)cc3)nc2)cc1	·	·	2.3	·	·
c1coc(-c2nnc3sc(Cc4cccs4)nn23)c1	9.1	0.9	16.2	i	-12.5
Cc1ccc2cc(CN(Cc3ccccc3)Cc3nnnn3C3CCCC3)c(=O)[nH]c2c1	-17.8	1.6	2.6	+	29.2	BAP1 inh conf=90.3
CCC(c1nnnn1C1CCCC1)N(Cc1cccs1)Cc1cc2cc(C)ccc2[nH]c1=O (stereo unspecified)	-12.0	1.3	5.4	+	26.4	BAP1 inh conf=76.4
CCOC(=O)C1=C(C)N=c2s/c(=C\c3cccs3)c(=O)n2C1c1ccc(OC)cc1 (stereo unspecified)	·	·	6.6	·	·
O=C(O)CCCCCN1C(=O)C(=O)/C(=C(/O)c2ccc(Cl)cc2)C1c1ccccc1 (stereo unspecified)	·	·	-4.3	·	·
CCCCCCNC(=O)C(C#N)c1nc2ccccc2nc1N1CCCC1 (stereo unspecified)	23.4	1	-9.5	+	2.3	BAP1 inh conf=70.4
COc1ccc(/C=N/N(C)c2cc(C)nc(-c3ccccc3O)n2)cc1OC	·	·	11.8	·	·
CCCCN(CCCC)S(=O)(=O)c1ccc(C)cc1	·	·	3.9	·	·

High-throughput results as filed in PubChem BioAssay.
